{
  "source": "paper PMC7862700",
  "about": "“An all-to-all approach to the identification of sequence-specific readers for epigenetic DNA modifications on cytosine”",
  "assay_in_all_cases": "DAPPL (digital affinity profiling via proximity ligation, sequencing); 10 mM Tris-HCl pH 7.5, 50 mM NaCl, 1 mM DTT, 4% glycerol, room temperature, 30 min; GST-TFs on glutathione beads, 16-mer random dsDNA library, 0.1% formaldehyde crosslink after washing; high values mean tight binding",
  "settings_in_all_cases": "protein: recombinant; tags: N-terminal GST; dsDNA, one strand shown",
  "key": {"[1]": {"biological_target": "ELF4 (Homo sapiens, UniProt Q99607 1-663)", "sequence (Q99607 whole entry, the tested form may be a part)": "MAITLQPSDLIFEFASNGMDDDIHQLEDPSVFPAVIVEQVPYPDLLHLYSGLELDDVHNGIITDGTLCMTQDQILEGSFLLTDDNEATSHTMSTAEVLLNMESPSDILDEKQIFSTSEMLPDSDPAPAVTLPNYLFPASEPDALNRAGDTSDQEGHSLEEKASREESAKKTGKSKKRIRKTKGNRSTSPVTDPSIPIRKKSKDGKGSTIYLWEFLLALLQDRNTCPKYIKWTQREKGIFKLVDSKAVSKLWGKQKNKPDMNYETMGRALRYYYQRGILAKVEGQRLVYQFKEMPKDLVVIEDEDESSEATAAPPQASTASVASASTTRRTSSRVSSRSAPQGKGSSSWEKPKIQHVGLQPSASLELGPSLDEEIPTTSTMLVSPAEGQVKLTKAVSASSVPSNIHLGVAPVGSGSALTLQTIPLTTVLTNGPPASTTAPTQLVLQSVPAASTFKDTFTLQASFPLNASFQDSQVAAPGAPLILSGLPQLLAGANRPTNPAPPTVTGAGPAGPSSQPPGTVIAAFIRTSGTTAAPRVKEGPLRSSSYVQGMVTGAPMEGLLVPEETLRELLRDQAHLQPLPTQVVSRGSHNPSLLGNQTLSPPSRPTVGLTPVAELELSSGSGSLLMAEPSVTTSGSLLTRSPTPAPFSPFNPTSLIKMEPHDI", "method_in_brief": "(§1)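 Yeast served to express human transcription factors as GST fusions, which were then captured on glutathione beads and labelled with DNA barcodes. Pooled with a tag-only sample, they were incubated with 200 nmole of a 16-mer random double-stranded DNA library for 30 min at room temperature in Tris/NaCl/DTT/glycerol buffer, washed, crosslinked with 0.1% formaldehyde, ligated by proximity, amplified by PCR and sequenced. Dividing each hexamer's read frequency for a factor by its frequency for the tag-only sample gives the binding signal.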"}, "[2]": {"biological_target": "T1, ELK4 (Homo sapiens, UniProt P28324-2 1-405)", "T1 sequence": "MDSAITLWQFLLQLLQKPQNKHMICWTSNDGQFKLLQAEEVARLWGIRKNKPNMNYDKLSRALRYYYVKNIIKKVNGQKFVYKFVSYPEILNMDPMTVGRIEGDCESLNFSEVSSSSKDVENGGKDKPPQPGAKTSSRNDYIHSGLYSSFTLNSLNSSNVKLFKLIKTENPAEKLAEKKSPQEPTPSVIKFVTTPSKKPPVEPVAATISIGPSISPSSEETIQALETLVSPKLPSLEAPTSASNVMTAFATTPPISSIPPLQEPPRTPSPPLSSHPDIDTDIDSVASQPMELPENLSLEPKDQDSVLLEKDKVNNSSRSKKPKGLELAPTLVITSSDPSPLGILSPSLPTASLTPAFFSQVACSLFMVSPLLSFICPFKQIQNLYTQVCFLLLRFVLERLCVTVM", "method_in_brief": "as §1"}, "[3]": {"biological_target": "T2, ETV2 (Homo sapiens, UniProt O00321 1-342)", "T2 sequence": "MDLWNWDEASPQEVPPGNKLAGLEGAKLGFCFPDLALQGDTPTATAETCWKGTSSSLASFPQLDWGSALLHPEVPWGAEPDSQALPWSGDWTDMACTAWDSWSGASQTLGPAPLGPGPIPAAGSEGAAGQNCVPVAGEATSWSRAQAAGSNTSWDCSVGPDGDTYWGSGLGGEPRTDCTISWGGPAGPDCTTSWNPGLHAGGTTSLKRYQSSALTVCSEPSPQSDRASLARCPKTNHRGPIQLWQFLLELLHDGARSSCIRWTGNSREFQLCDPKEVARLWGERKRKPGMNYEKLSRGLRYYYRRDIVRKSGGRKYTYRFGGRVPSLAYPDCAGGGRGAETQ", "method_in_brief": "as §1"}, "[4]": {"biological_target": "T3, ELF3 (Homo sapiens, UniProt P78545 1-371)", "T3 sequence": "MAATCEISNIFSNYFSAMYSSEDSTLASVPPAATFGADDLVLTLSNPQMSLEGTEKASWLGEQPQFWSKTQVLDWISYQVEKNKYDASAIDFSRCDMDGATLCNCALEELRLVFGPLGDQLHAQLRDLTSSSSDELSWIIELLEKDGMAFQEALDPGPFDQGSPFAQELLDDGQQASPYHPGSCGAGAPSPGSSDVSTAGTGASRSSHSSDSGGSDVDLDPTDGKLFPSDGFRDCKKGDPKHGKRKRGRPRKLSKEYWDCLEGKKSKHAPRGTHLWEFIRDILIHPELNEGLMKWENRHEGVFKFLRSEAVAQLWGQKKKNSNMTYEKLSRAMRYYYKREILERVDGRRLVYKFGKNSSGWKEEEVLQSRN", "method_in_brief": "as §1"}, "[5]": {"biological_target": "T4, ERF (Homo sapiens, UniProt P50548 1-548)", "T4 sequence": "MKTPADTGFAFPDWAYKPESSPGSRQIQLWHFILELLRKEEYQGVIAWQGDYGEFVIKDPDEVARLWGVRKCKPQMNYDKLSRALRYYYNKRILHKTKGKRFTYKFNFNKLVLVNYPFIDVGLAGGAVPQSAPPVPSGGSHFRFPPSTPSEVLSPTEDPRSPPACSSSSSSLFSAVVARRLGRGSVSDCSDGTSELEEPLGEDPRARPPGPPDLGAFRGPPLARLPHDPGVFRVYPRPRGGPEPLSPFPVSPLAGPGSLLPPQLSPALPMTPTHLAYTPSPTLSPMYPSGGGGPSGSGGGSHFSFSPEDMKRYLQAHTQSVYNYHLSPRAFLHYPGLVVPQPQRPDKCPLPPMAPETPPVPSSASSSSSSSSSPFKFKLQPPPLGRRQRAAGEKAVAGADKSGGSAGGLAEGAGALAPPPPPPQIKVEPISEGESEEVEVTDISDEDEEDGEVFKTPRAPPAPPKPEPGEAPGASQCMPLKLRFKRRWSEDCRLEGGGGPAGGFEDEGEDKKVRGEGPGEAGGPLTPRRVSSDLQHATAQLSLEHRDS", "method_in_brief": "as §1"}, "[6]": {"biological_target": "T5, ETV3L (Homo sapiens, UniProt Q6ZN32 1-361)", "T5 sequence": "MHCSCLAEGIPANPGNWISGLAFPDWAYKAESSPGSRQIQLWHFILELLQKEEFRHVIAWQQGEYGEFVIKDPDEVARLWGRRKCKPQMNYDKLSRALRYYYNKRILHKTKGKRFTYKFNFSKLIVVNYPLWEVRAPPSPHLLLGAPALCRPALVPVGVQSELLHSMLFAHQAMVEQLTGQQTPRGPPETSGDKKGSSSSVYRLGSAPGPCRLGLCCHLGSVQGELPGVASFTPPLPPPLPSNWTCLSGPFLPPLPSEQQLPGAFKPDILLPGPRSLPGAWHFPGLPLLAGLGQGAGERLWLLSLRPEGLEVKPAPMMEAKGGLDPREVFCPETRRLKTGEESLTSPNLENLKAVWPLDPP", "method_in_brief": "as §1"}, "[7]": {"biological_target": "T6, ETS2 (Homo sapiens, UniProt P15036 1-469)", "T6 sequence": "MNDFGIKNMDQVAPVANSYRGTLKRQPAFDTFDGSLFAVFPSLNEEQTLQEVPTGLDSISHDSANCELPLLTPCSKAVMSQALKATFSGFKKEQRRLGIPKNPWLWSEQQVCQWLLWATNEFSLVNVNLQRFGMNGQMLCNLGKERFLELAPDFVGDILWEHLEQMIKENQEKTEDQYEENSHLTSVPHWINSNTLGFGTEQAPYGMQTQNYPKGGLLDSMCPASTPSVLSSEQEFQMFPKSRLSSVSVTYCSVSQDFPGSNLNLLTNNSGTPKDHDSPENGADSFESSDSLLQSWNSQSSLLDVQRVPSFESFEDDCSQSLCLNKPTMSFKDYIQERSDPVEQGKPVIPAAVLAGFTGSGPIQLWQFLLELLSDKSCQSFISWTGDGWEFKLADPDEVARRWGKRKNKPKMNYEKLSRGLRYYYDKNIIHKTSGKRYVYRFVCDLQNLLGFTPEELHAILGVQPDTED", "method_in_brief": "as §1"}, "[8]": {"biological_target": "T7, ETV7 (Homo sapiens, UniProt Q9Y603 1-341)", "T7 sequence": "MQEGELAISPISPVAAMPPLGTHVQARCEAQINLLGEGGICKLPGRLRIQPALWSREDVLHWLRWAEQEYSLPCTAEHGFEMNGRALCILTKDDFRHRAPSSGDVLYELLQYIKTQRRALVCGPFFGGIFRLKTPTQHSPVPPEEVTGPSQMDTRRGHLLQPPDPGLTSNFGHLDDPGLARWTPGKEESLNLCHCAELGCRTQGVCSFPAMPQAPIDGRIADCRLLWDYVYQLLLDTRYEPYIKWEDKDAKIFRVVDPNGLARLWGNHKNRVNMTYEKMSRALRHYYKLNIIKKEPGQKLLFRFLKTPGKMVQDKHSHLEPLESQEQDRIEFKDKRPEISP", "method_in_brief": "as §1"}, "[9]": {"biological_target": "T8, ETV3 (Homo sapiens, UniProt P41162-2 1-143)", "T8 sequence": "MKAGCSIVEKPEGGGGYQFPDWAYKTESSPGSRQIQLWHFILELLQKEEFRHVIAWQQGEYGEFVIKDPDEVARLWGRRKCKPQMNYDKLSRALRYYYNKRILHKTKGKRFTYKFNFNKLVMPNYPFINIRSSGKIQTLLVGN", "method_in_brief": "as §1"}, "[10]": {"biological_target": "ETV6 (Homo sapiens, UniProt P41212 1-452)", "sequence (P41212 whole entry)": "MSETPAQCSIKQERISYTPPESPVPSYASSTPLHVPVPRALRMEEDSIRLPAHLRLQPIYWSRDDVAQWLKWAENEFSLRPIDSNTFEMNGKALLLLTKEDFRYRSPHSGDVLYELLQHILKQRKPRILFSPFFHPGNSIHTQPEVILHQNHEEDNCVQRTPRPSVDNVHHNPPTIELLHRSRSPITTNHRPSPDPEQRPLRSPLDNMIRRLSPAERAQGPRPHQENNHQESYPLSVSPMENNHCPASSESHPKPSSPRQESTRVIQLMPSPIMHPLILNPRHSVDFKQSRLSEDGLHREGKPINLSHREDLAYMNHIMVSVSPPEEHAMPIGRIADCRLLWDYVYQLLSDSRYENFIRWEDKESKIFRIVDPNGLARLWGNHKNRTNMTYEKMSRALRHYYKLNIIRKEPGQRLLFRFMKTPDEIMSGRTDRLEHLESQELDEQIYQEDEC", "method_in_brief": "as §1"}},
  "data": [
    {"sequence": "TTAGAT", "values": [
      {"measurement": "binding signal", "setting": "[1]", "value": "1.12 fold enrichment (6-mer frequency, TF over GST control)"},
      {"measurement": "binding signal", "setting": "[2]", "value": "1.23 fold enrichment (6-mer frequency, TF over GST control)"},
      {"measurement": "binding signal", "setting": "[3]", "value": "1.16 fold enrichment (6-mer frequency, TF over GST control)"},
      {"measurement": "binding signal", "setting": "[4]", "value": "1.05 fold enrichment (6-mer frequency, TF over GST control)"},
      {"measurement": "binding signal", "setting": "[5]", "value": "1.21 fold enrichment (6-mer frequency, TF over GST control)"},
      {"measurement": "binding signal", "setting": "[6]", "value": "1.04 fold enrichment (6-mer frequency, TF over GST control)"},
      {"measurement": "binding signal", "setting": "[7]", "value": "1.01 fold enrichment (6-mer frequency, TF over GST control)"},
      {"measurement": "binding signal", "setting": "[8]", "value": "1.03 fold enrichment (6-mer frequency, TF over GST control)"},
      {"measurement": "binding signal", "setting": "[9]", "value": "1.07 fold enrichment (6-mer frequency, TF over GST control)"},
      {"measurement": "binding signal", "setting": "[10]", "value": "1.03 fold enrichment (6-mer frequency, TF over GST control)"}
    ]}
  ]
}
